What was measured:
Test in all cases: thermal shift delta Tm vs DMSO control; higher = stronger stabilization (binding)
Details in all cases: 12.5 µM; protein concentration 2 µM
[1] = system: LOC_OS02G45750-cb003
Summary of the method: (§1)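 Heating from 25°C to 95°C at 0.05°C/s, fluorescence was recorded for 19.5 μl wells of 2 μM E. coli-expressed, purified rice kinase domain in 100 mM potassium phosphate pH 7.5, 150 mM NaCl, 10% glycerol and 5 × SYPRO Orange with compound in DMSO. Boltzmann fits gave melting temperatures for this differential scanning fluorimetry assay. The shift reported is the mean of three replicates against the DMSO-only protein.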

[2] = system: LOC_OS02G54510-cb004
Summary of the method: as §1

[3] = system: LOC_OS03G04050-cb001
Summary of the method: as §1

[4] = system: LOC_OS03G12390-cb001
Summary of the method: as §1

[5] = system: LOC_OS03G27990-cb004
Summary of the method: as §1

[6] = system: LOC_OS03G50450-cb001
Summary of the method: as §1

[7] = system: LOC_OS03G50810-cb003
Summary of the method: as §1

[8] = system: LOC_OS04G35114-cb001
Summary of the method: as §1

[9] = system: T1, LOC_OS04G38480-cb003
T1 sequence (whole entry): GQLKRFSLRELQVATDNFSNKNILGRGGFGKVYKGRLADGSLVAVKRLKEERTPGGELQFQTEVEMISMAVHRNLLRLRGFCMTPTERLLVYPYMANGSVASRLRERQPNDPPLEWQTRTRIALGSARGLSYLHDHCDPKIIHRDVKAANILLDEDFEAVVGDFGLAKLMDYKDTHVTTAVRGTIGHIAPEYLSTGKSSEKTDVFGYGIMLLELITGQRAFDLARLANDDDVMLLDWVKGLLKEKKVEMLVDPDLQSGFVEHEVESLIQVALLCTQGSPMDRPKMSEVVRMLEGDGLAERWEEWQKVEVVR
Summary of the method: as §1

[10] = system: T2, LOC_OS04G41100-cb001
T2 sequence (whole entry): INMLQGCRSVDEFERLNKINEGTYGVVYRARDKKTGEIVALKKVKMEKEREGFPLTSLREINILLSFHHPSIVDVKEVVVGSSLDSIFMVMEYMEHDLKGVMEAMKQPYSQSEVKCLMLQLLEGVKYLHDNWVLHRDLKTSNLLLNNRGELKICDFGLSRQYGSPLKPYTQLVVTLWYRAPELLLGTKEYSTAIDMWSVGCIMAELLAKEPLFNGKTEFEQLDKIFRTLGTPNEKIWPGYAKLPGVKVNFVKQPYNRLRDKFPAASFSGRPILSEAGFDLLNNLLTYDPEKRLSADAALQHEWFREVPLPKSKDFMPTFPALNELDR
Summary of the method: as §1
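Also: purified Escherichia coli-expressed rice kinase domain construct.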

SMILES | thermal shift delta Tm [1] [°C] | thermal shift delta Tm [2] [°C] | thermal shift delta Tm [3] [°C] | thermal shift delta Tm [4] [°C] | thermal shift delta Tm [5] [°C] | thermal shift delta Tm [6] [°C] | thermal shift delta Tm [7] [°C] | thermal shift delta Tm [8] [°C] | thermal shift delta Tm [9] [°C] | thermal shift delta Tm [10] [°C]
CC(C)CCN1c2nc(Nc3cc(F)c(O)c(F)c3)ncc2N(C)C(=O)C1C (stereo not given) | 3.25 | 1.91 | 0.57 | 7.92 | 3.82 | 2.58 | 3.02 | 3.84 | 4.5 | 1.29
COc1cc(Nc2ncc(F)c(Nc3ccc4c(n3)NC(=O)C(C)(C)O4)n2)cc(OC)c1OC | 6.19 | 4.62 | 0.45 | 9.67 | 2.62 | 10.5 | 5.15 | 2.97 | 4.12 | 0.74
CCS(=O)(=O)c1cccc(-c2cc(C(=O)NC3CCN(C)CC3)c(C)c3[nH]c4ncc(C)cc4c23)c1 | 5.63 | 2.03 | -0.02 | 6.67 | 3.82 | 3.53 | 5.67 | 6.23 | 3.14 | 0.65
O=C(NC(NC(=S)Nc1ccc(F)c([N+](=O)[O-])c1)C(Cl)(Cl)Cl)C(c1ccccc1)c1ccccc1 (stereo not given) | 0.8 | 1.3 | 1.21 | 1.23 | 0.49 | 0.84 | 1.45 | 1.31 | 3.23 | 0.88
c1ccc(-c2[nH]ncc2-c2ccnc3ccccc23)nc1 | 0.48 | 0.4 | 0.67 | 0.41 | 0.25 | 0.76 | 0.28 | 0.25 | 2.34 | 0.99
CC(=O)Nc1cccc(-n2c(=O)n(C3CC3)c(=O)c3c(Nc4ccc(I)cc4F)n(C)c(=O)c(C)c32)c1 | 0.35 | -0.04 | 0.2 | -0.13 | 0.22 | 0.62 | 0.43 | 0.56 | 0.86 | 0.62
O=c1cc(-c2ccccc2)oc2c(O)c(O)ccc12 [7,8-Dihydroxyflavone] | 1.01 | 0.54 | 1.54 | 0.5 | 0.49 | 0.77 | 0.46 | -0.74 | 0.33 | -0.06
CCCCCCCCCCCCCCCCCCOP(=O)([O-])OC1CC[N+](C)(C)CC1 [Perifosine (KRX-0401)] | -1.3 | -1.77 | -3.06 | -3.5 | -2.47 | -2.45 | -1.54 | -3.56 | -0.3 | -0.69
Cc1cc(Nc2cc(N)ncn2)c(=O)n2c1C(=O)NC21CCCCC1 | 0.8 | 0.09 | 0.28 | 0.13 | 0.19 | 0.47 | 0.4 | 0.45 | 0.09 | 0.53
CCCCCCCCCCCCCCCCOP(=O)([O-])OCC[N+](C)(C)C [Miltefosine] | -1.69 | -3.98 | -6.02 | -3.65 | -2.36 | -1.33 | -3.31 | -3.53 | -0.41 | -0.66
c1cn2cc(-c3ccc4cn[nH]c4c3)nc(Nc3ccc(N4CCOCC4)cc3)c2n1 [Entospletinib (GS-9973)] | 0.66 | 1.02 | 0.92 | 3.99 | 1.72 | 4.22 | 2.13 | 2.13 | 2.56 | 1.01
COc1cc2ncnc(Nc3ccc(Oc4ccccc4)cc3C)c2cc1OC | 1.39 | 0.53 | 0.35 | -0.19 | 0.39 | 0.77 | 0.51 | 4.14 | 1.19 | -0.13
O=C(O)c1ccc2c(c1)nc(Nc1cccc(Cl)c1)c1ccncc12 [Silmitasertib (CX-4945)] | 1.82 | 1.5 | 0.25 | 4.4 | 4.14 | 0.83 | 1.55 | 6.87 | 1.13 | 0.77
Cc1cc([C@@H](C)Nc2ccccc2C(=O)O)c2nc(N3CCOCC3)cc(=O)n2c1 | 0.61 | 0.49 | 0.29 | 0.3 | 0.29 | 0.63 | 0.56 | 0.73 | 0.55 | 0.37
COc1cc2c(N3CCN(C(=O)Nc4ccc(OC(C)C)cc4)CC3)ncnc2cc1OCCCN1CCCCC1 [Tandutinib (MLN518)] | 1.37 | 0.74 | 0.9 | 0.38 | 0.28 | 0.42 | 0.95 | 1.58 | 1.79 | 0.92
C#Cc1cccc(Nc2ncnc3cc(OCCOC)c(OCCOC)cc23)c1 [Erlotinib] | 4.13 | 0.7 | 0.03 | 2.11 | 0.02 | -0.06 | 1.07 | 6.16 | 1.65 | -0.05
CCOc1ccn(-c2ccc(F)cc2)c(=O)c1C(=O)Nc1ccc(Oc2ccnc(N)c2Cl)c(F)c1 | 1.27 | 0.13 | 0.16 | 0.96 | 0.05 | 0.3 | 0.47 | 1.17 | 1.53 | 2.01
O=C(Nc1ccc(OC(F)(F)F)cc1)c1sccc1NCc1ccnc2ccccc12 | 0.52 | 4.36 | 0.44 | 0.88 | 0.45 | 0.51 | 0.48 | 0.29 | 0.95 | 0.59
COc1ccc2[nH]cc(/C=C3\C(=O)Nc4ccc(NC(=O)CCN5CCCCC5)cc43)c2c1 | 4.5 | 0.79 | 0.56 | 1.22 | 1.19 | 0.34 | 3.45 | 5.49 | 2.41 | 0.9
O=c1c(O)c(-c2cc(O)c(O)c(O)c2)oc2cc(O)cc(O)c12 [Myricetin] | 0.6 | -0.42 | 1.12 | 1.2 | 1.89 | 2.61 | -0.73 | 2.51 | 3.89 | 0.92

From the supplement of paper PMC9694430
